Source: PubChem (several laboratories)
A selection: hits, their analogues and other compounds. The true share with any hit is near 3.1%.
HSP90 inh: inhibitors of HSP90 luciferase refolding in rabbit reticulocyte lysate | luciferase refolding luminescence, 3 h | 0.91% of 290,000 active | AID 1789 | inhibition, % at 5.6 µM;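 active means inhibition above the screen-wide mean plus 3 SD, computed separately per campaign, cut at about 16% in these data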;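 further: 0% = DMSO wells and 100% = 60 µM geldanamycin wells; inhibitors lower the luminescence because luciferase stays unfolded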
ARNT TACC3 PPI: ARNT/TACC3 interaction disruption. Q9Y6A5. AlphaScreen His-ARNT PAS-B/GST-TACC3 binding, luminescence; TACC3 fragment carries E629A point mutation. inhibition, % at 9.99 µM. 0.66% of 390,000 active;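 active means mean inhibition of replicates at least 50% and at least half of replicates each reaching 50%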;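 further: 0% = complete ARNT plus TACC3 wells and 100% = ARNT alone without TACC3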
HSF1 inhib: HSF1 inhibition; NIH3T3-HGL HSE-luciferase, MG132-induced, luminescence 8 h; stronger effect = lower value; AID 2098; activity change, negative = inhibition, % at 7.5 µM (by protocol); 0.77% of 300,000 active;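 active means more than half of replicate wells show activity change below -50%, luminescence cut by over half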;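 further: luciferase reports HSF-1 transcriptional activity via heat shock element; 0% = median of DMSO wells and -100% = zero luminescence signal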
HIF act: HIF pathway transcriptional activation; U2OS HRE-luciferase reporter, luminescence; normalized: DMSO 0%, desferrioxamine 100%; activation, % at 7.5 µM (by protocol); 0.32% of 300,000 active;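 active means mean activation of at least 10% of the iron chelator positive control signal, with at least half of replicates also reaching 10%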
HSF-1 act: increases HSF-1 driven luciferase reporter signal. NIH3T3-HGL HSF-1 luciferase reporter, MG132, 8 h; 100% = twice DMSO control signal. activation, % at 9 µM. 1.7% of 300,000 active. AID 504408;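 active means mean replicate activation of at least 50% with a set share of replicates each reaching 50%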;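 further: 0% = median of the neutral control wells and 100% = twice that signal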
* marks the source's active call; other numbers are inactive results; u = inconclusive; x = no result given.

SMILES	HSP90 inh	ARNT TACC3 PPI	HSF1 inhib	HIF act	HSF-1 act
Cc1ccc(C)c(Cn2nnc3c(=O)[nH]c(C4CCCN(C(=O)c5cccs5)C4)nc32)c1 (stereo not given)	3	6	10	0	18
O=C1Nc2ccc(Cl)cc2/C1=C/C1CC=CCC1 (stereo not given)	1	6	-9	394*	-3
Cc1ccc(-c2nc3c(c(=O)[nH]c(=O)n3Cc3ccccc3)n2Cc2ccccc2)o1	3	-2	20	-1	62*
CN(C(=O)OC(C)(C)C)c1ccc(-c2nc3ccccc3s2)cc1	x	-4	-93*	-4	-94
Cc1ccc(/C(=N/Nc2ncnc3ccccc23)C(=O)O)cc1	5	61*	15	u	41
CSc1ccc(/C=N/Nc2nc(C)cc(C)n2)cc1	-1	4	12	1	17
CCCNC(=O)C[C@H]1CC[C@@H]2[C@H](COc3ccc(NC(=O)c4cscn4)cc3C(=O)N2C)O1	x	2	x	x	x
COC(=O)c1ccc(N2CCN(C(C)=O)CC2)c(NC(=O)COc2ccccc2C)c1	8	-9	-64*	-1	-72
COc1ccc(NC(=O)C2CCN(S(=O)(=O)c3ccc4c(c3)CC(C)N4C(C)=O)CC2)cc1OC (stereo not given)	-6	0	-4	678*	-3
Cc1ccc(NC(=O)C2CCCN2S(=O)(=O)c2ccc3c(c2)n(C)c(=O)c(=O)n3C)cc1C (stereo not given)	-4	-1	-53*	0	-65
O=C1C(Cl)=C(NCCc2ccccc2)C(=O)c2ccccc21	x	41	x	x	x
Cc1cc(=O)oc2c(C)c(OC(C)C(=O)NCC(O)c3ccccc3)ccc12 (stereo not given)	-3	-2	15	0	51*
Nc1ccc(Nc2nc(-c3cc4ccccc4oc3=O)cs2)cc1	-8	-3	9	1	39
COC(=O)c1ccc(CN2CCN(CCC(C)C)C(CCO)C2)cc1 (stereo not given)	1	-2	-10	0	10
CCN(CC)CCOc1ccc2c(c1)C(=NO)c1cc(OCCN(CC)CC)ccc1-2	6	0	-7	62*	4
CCOc1cc(/C=C(/C#N)c2ccc(F)cc2)ccc1OCc1ccc(C(=O)O)o1	4	35	-2	0	-20
Cc1ccc(-n2ncc3c(=O)n(CC(=O)N(C)C)cnc32)cc1C	-3	-1	3	0	8
O=[N+]([O-])c1cc(Cl)cc(/C=N/NC(=S)Nc2ccc(S(=O)(=O)N3CCOCC3)cc2)c1O	-2	70*	-2	0	4
Cc1ccc(NC(=O)C2CC2c2ccccc2)c([N+](=O)[O-])c1 (stereo not given)	-2	46*	5	1	35
O=C(NC1CCC1)[C@H]1[C@H](CO)[C@H]2Cn3c(ccc(-c4ccccc4)c3=O)[C@@H]1N2CC1CC1	x	-6	x	x	x
Cc1ccc(NC(=O)c2sc(N)nc2-c2ccc([N+](=O)[O-])cc2)c(C)c1	3	-3	41	0	63*
O=c1cnnc(N/N=C/c2c[nH]c3ccccc23)[nH]1	0	8	-10	0	-9
CN(C)C(=O)C[C@@H]1CC[C@H](NC(=O)Nc2cccc(F)c2)[C@@H](CO)O1	x	5	x	x	x
Cc1cc(NC(=O)CSc2nc3c(c(=O)n2-c2ccc(Cl)cc2)SCC3)no1	1	-24	2	45*	-12
Cc1cc(NC(=O)c2ccc(Cl)cc2)cc(C)c1OCC(=O)N1CCOCC1	4	-4	23	0	54*
SMILES	HSP90 inh	ARNT TACC3 PPI	HSF1 inhib	HIF act	HSF-1 act
COc1ccccc1-c1cc(C(F)(F)F)nc(N2CCCC2)n1	1	-9	-9	0	-3
Cc1ccc(-n2c(C)c(C)c3c(NCCO)ncnc32)cc1	-6	27*	9	4	30
Cc1cc(C)c2[nH]c(=O)c(CN(CC3CCCO3)S(=O)(=O)c3ccc4c(c3)OCCO4)cc2c1 (stereo not given)	-1	1	24	0	59*
O=C(NCc1ccccc1)c1cccc(COc2ccccc2Cl)c1	17*	x	-38	-10	-52
C[C@H]1CN([C@@H](C)CO)S(=O)(=O)c2ccc(C3=CCCC3)cc2O[C@@H]1CN(C)C(=O)CN(C)C	x	11	x	x	x
Cc1ccc(NC(=O)N2CCC(NC(=O)c3cccc(C)c3)CC2)cc1	3	x	-23	150*	-15
COc1cccc(N2C(=O)N(c3ccccc3Cl)C3CS(=O)(=O)CC32)c1 (stereo not given)	1	-9	-5	0	5
CC1(C)C=C2C(=NN(c3ccccc3)C(N)=C2C#N)CO1	-1	46*	-71*	0	-78
